In the OligoGym collection:

Molecular target: SULT1A2
Assay: pooled miR-30 sensor sort-seq; sequence = guide strand
Conditions: shRNA
Also: reference of the scale not given here.

| Sequence | sensor-assay potency score (higher = more potent) |
| --- | --- |
| TTATTCTGGAGCCTCTTGGTCA | -0.61 |
| ACCCATAGGACACTTCTCCAGC | -2.4 |
| TAGGAAACCGCCACATCCTTTG | -0.928 |
| TGTGTTTTTCAGAGTCTCCATC | -0.796 |
| TGGGACTTTGAACTCAAGGAAG | -1.59 |
| TTTTTCAGAGTCTCCATCCCTG | -0.0359 |
| TCCAGCCATGAACTTCTCCAGG | -1.76 |
| ATGAGGTCCACAGTCTCCTCTG | -1 |
| TGGTCCATGAACTCCCGGCGGA | -1.53 |
| TGAGGTCCACAGTCTCCTCTGG | -0.796 |

Molecular target: SULT6B1
Assay: as above
Conditions: shRNA

| Sequence | sensor-assay potency score (higher = more potent) |
| --- | --- |
| TAATTTGTCATAGTGGAGGTGA | 0.271 |
| TTATTCTCGAAGATAGACCCAG | -0.349 |
| TGGAATATCGGGGACATCGTTG | -1.15 |
| TACTGCTGTATCTTTAGGGTTT | -0.446 |
| TAATATGAACTTAACATTGTCG | 0.349 |
| TAATTCACTGACAATGTGGAGA | -0.0659 |
| TATGAACTTAACATTGTCGCCA | 0.543 |
| TATTCTCGAAGATAGACCCAGG | -0.373 |
| TGAACTTAACATTGTCGCCATC | -1.22 |
| TATAATATGAACTTAACATTGT | -0.395 |
| TATTAATTCACTGACAATGTGG | -0.366 |
| TGTCCTTTCATGAACTGTCTGA | 0.266 |

Molecular target: SUN1
Assay: as above
Conditions: shRNA

| Sequence | sensor-assay potency score (higher = more potent) |
| --- | --- |
| TTCAGGGAGACAGCGCTGCTGG | -1.01 |
| TTGTTGTTCTGGCCGCTCGGTT | -1.37 |
| TTTGTTTGTGCTTCTGCGCTGT | 0.665 |
| TTGGAAAGCTGTGTCGTCGGGT | 0.562 |
| TTGTTTGTGCTTCTGCGCTGTT | -0.561 |
| TTTTCTAATCCATAGACGGCGA | -0.893 |
| TTTGTTGTTCTGGCCGCTCGGT | -0.815 |
| TTCTTCAGGGAGACAGCGCTGC | -0.739 |
| TTTTGGTTTCGTAAGTTTCAGA | -0.848 |
| TAGAATAAACTCTCGACACGGG | -0.0133 |
| TCGAGTCACAGCATCCTGCAGG | -0.812 |

Molecular target: SURF1
Assay: as above
Conditions: shRNA

| Sequence | sensor-assay potency score (higher = more potent) |
| --- | --- |
| TCAGCTTCCACTTCCGACGCTG | 0.863 |
| TTCAGGATTCACTTTCTTCCTG | -0.13 |
| TTGTGGCAGATGCTTCTGCTGC | -1.64 |
| TTCCAGGTCTCGATAATGCCAG | -0.863 |
| TCTGTCAGCCTCACCATCCCAA | -0.843 |
| TCAGGATTCACTTTCTTCCTGG | 0.148 |
| TACCAGTAGCACATGATCCAGC | -0.00567 |
